Marburg entry inh: blocks Marburg virus binding to or entry into cells; Marburg virus pseudotyped entry inhibition, cell reporter; Potency, µM (doses to about 37.8 µM), for inactives: at the top dose activity change, negative = inhibition, most hits filed as inhibitors; 300,000 tested, 1.8% active; AID 540276; calls by dose curve; tested in HEK293 cells; further: potency means the concentration at half of the fitted maximal effect
HCV inhibitor: blocks hepatitis C virus; AID 651820; Potency, µM (titrated, usually from 41.8 µM), for inactives: at the highest dose activity change, negative = inhibition, actives largely listed as inhibitors; 340,000 tested, 3.4% active; Huh7.5.1 HCVcc-Cre infection, luciferase reporter, 44 h; active means well fitted inhibition curve with a large enough effect; inconclusive means small, poorly fitted or top-dose-only effect, or another doubt; inactive means no such curve, though single readings can be large or run the other way; further: potency means the concentration at half of the fitted maximal effect
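HCVcc-Cre virus at an moi near 0.5 was added right after compound to cells cultured 4 h from seeding (1,000 cells/well). Luciferase activity was determined 44 h later, 15 min after substrate addition at RT.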
LASV entry inh: Lassa virus entry inhibition | Lassa virus pseudotype entry inhibition, cell reporter | Potency, µM (titrated, usually from 37.9 µM), for inactives: at the highest dose activity change, negative = inhibition, usual class: inhibitors | 300,000 tested, 1.2% active; calls by dose curve; tested in HEK293 cells; further: potency means the concentration at half of the fitted maximal effect; nearly all actives have a fitted effect of over 50% in size
HCMV inh: human cytomegalovirus inhibition; HFF cells, HCMV-luciferase reporter, 72 h; stronger effect = lower value; activity change, negative = inhibition, % at 57.5 µM; 410,000 tested, 4.5% active; AID 1259415; in the data active means activity change below about -60%; inconclusive means no clear call, values can overlap the other calls; inactive means above about -39%
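After 16 h attachment at 37C, HFF cells received test compound and HCMV-luciferase (1 PFU/cell); reporter luminescence read 72 h later, data normalized against buffer-only and known inhibitor Salinomycin.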
FMDV inh: foot and mouth disease virus antiviral activity; FMDV antiviral cell-based qHTS; Potency, µM (doses to about 57.9 µM), for the others: top-dose activity change, negative = inhibition, hits mostly inhibitors; 410,000 tested, 1.2% active; calls by dose curve; tested in HEK293T cells; further: read-out not given here; potency means the concentration at half of the fitted maximal effect; nearly all actives have a fitted effect of over 45% in size
Active calls of the source: *; ? = inconclusive; nt = no result shown; [ ] = remark or other dose. The list is not random: actives were taken first. Their share in the collection is about 7.9%. On the % scale 0 is the no-effect control and ±100 the full control effect.

SMILES	Marburg entry inh	HCV inhibitor	LASV entry inh	HCMV inh	FMDV inh
COc1ccc(OC)c(C2=NO[C@@](CC(=O)O)(C(=O)Nc3ccc4c(c3)OCCO4)C2)c1	0%[46.1 µM]	-6%	16%[46.1 µM]	-100*	-11%
CCOc1ccccc1NC(=O)CSc1ccc(-c2sc(C)nc2C)nn1	?	?	?	?	25µM*
O=C(Nc1ccccc1)Nc1cccc(Cl)c1	-6%	?	1%	-20	0%
CC1=C(C(=O)N(C(C)C)C(C)C)CC(CC(=O)NC2CC2)C(=O)N1CCCN1CCCC1=O (stereo unspecified)	nt	nt	nt	32	-2%
CCN(Cc1ccncc1)C(=O)c1cc(COc2ccc(C)c(C)c2)on1	?	?	-19%[46.1 µM]	-74*	-17%
CC(=O)c1cccc(NC(=O)C(OC(=O)c2ccccc2NS(=O)(=O)c2cccs2)c2ccccc2)c1 (stereo unspecified)	?	1%	?	-75*	40%
CN(C)c1ccc(-c2[nH][nH]c(=O)c2NC(=O)c2ccc3ccccc3n2)cc1	nt	nt	nt	-63*	-10%
O=C(CNC(=O)c1cccc(F)c1)N/N=C/c1cccs1	nt	9%	nt	-62*	6%
CCCCN(CC)CCCNC(=O)C1CCN(c2nc3ccc(CC)cc3s2)CC1	?	nt	?	-98*	-3%
COc1ccc(C(=O)Nc2ccccc2-c2nnn(CC(N)=O)n2)cc1	-4%[46.1 µM]	-12%	2%	-23	?
Cc1ccc(S(=O)(=O)NCC(=O)N/N=C/c2ccccc2O)cc1	?	-87%	7.3µM*	-22	-7%
COc1cc(/C=N\NC(=O)c2ccc(-c3ccccc3)cc2)cc(Br)c1O	?	?	-6%	-68*	-6%
CC1(C(=O)Nc2ccc(Cl)c(C(F)(F)F)c2)Cc2c(-c3ccc(C(N)=O)cc3)ccnc2O1 (stereo unspecified)	nt	nt	nt	-62*	?
CSc1nc(N)nc2c1ncn2CC(=O)N1CCN(Cc2c(C)cc(C)cc2C)CC1	nt	1.4µM*	nt	-30	?
O=C(CN(CCO)c1ccccc1)Nc1cccc(S(=O)(=O)N2CCCC2)c1	?	-9%	-25%[46.1 µM]	-13	-14%
COc1ccc(CCNC(=O)C(F)(F)F)cc1S(N)(=O)=O	nt	nt	nt	3	-15%
COc1ccccc1NS(=O)(=O)c1cc(NC(=O)Nc2ccc(Cl)cc2Cl)ccc1N1CCCCC1	?	?	?	-62*	55%
O=C(c1cc(-c2ccc(Br)cc2)on1)N1CCCCCC1	?	4%	?	38	26%
NC(=O)CCCn1c(C(=O)c2ccc(Cl)cc2)c2ccc([N+](=O)[O-])cc2[n+]1[O-]	nt	?	nt	?	-3%
C=CCC[C@@H](Cc1ccc(F)cc1)C(=O)OC[C@H]1CCCN1C(=O)[C@@H](CC=C)CC(=O)N[C@H](CO)Cc1ccccc1	nt	6%	nt	24	?
FC(F)Oc1ccc(-c2c[n+]3c(n2-c2ccccc2)CCCCC3)cc1	nt	5%	nt	?	-22%
N#C/C(=C/c1ccc(-c2ccc(S(N)(=O)=O)cc2)o1)c1nc2ccccc2s1	?	4.5µM*	?	?	-9%
COc1ccc(C2c3c(-c4ccccc4)n[nH]c3C(=O)N2c2ccc(C(=O)O)cc2)cc1 (stereo unspecified)	nt	15%	nt	-12	-19%
CC(=O)c1cccc(-n2nnnc2SCC(=O)Nc2ccccc2N2CCCCC2)c1	11µM*	14µM*	?	-28	?
O=C(Nc1nc2ccccc2s1)c1cc(-c2ccccc2)nn1-c1ccccc1	?	?	?	-75*	-24%
SMILES	Marburg entry inh	HCV inhibitor	LASV entry inh	HCMV inh	FMDV inh
CCCC(=O)Nc1ccc(C(=O)Nc2cccc(OC)c2)cc1	13%	-22%	0%	-74*	46%
O=C(CC1(O)C(=O)N(CCc2ccccc2)c2ccccc21)c1ccccn1 (stereo unspecified)	-31%[46.1 µM]	13%	-5%	-22	11%
O=C(Nc1cccc(-c2cccc(Cl)c2)c1)C1CCN(Cc2ccon2)CC1	nt	?	nt	-37	-24%
O=C(NN=Cc1cccc(O)c1O)c1ccccc1	nt	nt	nt	-94*	12%
O=C1N/C(=C/c2ccc(N3CCOCC3)o2)C(=O)N1c1cccc(Cl)c1	?	?	-30%	-100*	-17%
CCOC(=O)c1c(N)sc(C(=O)Nc2ccccc2)c1C	nt	11µM*	nt	79	2%
Cc1cc(C)cc(N2C(=O)NC(=O)/C(=C\c3cccn3-c3ccc(Cl)cc3)C2=O)c1	?	21%	?	-23	8.9µM*
FC(F)Oc1ccc(-n2cc(-c3ccc(Cl)cc3)[n+]3c2CCCCC3)cc1	2%	-5%	0%	-17	-15%
COCCN(C(=O)c1ccc(C)c(S(=O)(=O)N2CCOCC2)c1)c1c(N)n(CC(C)C)c(=O)[nH]c1=O	?	7%	5%	-2	-4%
CCN(CC)S(=O)(=O)c1ccc(/C=C/C(=O)Nc2ccc(F)cc2F)cc1	5%	?	nt	-69*	?
COc1ccc(/C(CC2OC(=O)c3ccccc32)=N\NC(N)=O)cc1 (stereo unspecified)	2%[46.1 µM]	17%	6%	1	11%
Cc1c(C(=O)NCc2ccc(Cl)cc2)oc2ccc3c(c12)C(=O)CC(C)(C)O3	?	nt	nt	-18	31%
O=C(c1ccc(Br)s1)N1CCN(c2ccccn2)CC1	15%	6%	3%	-2	-1%
O=C(C1CCN(S(=O)(=O)c2ccc(F)cc2)CC1)N1CC=C(c2ccccc2)CC1	-15%	?	?	-101*	-22%
CN(CC(=O)Nc1cccc(S(=O)(=O)N2CCCC2)c1)CC(=O)Nc1ccc(Cl)c(C(F)(F)F)c1	?	18µM*	?	-64*	-22%
Cc1cccc(N2CCN(C(=O)CCNS(=O)(=O)c3ccc4c(c3)CCC(=O)N4)CC2)c1C	?	?	6.5µM*	?	-7%
Cc1c(C(=O)NCCN2CCOCC2)oc2ccc(Br)cc12	13%	6%	10%	6	15%
Cc1nnc2nc(-c3ccccc3)nc(-c3ccccc3)n12	nt	?	nt	-80*	9%
O=[N+]([O-])c1ccc(S(=O)(=O)Nc2ccncc2)cc1	5%	-8%	2%	-26	-15%
